An excerpt weighted towards active compounds, which were near 10% of everything screened.
HP1b chromo inh = blocks HP1-beta chromodomain binding to methylated histone tails; AlphaScreen HP1-beta / biotin-H3K9me3 peptide binding; Potency, µM (doses to about 114 µM), for inactives: at the highest dose activity change, negative = inhibition, actives largely listed as inhibitors; hit rate 0.56% among 390,000; further: nearly all actives have a fitted effect of over 70% in size
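AlphaScreen: HP1-beta (50 nM) preformed 30 min with biotin-H3(1-18)K9me3 peptide (50 nM) in PBS pH 7.4, 0.01% Tween-20. Compound added for 30 min at RT, then streptavidin donor/nickel chelate acceptor beads (10 ug/mL) for 30 min.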
JMJD2A Tudor = inhibitors of human JMJD2A Tudor domain; Potency, µM (highest dose often 114 µM), without a hit: top-dose activity change, negative = inhibition, usual class: inhibitors; hit rate 4.4% among 390,000; O75164; AlphaScreen JMJD2A-Tudor / H3K4me3 peptide binding; further: on the % scale 0 is the no-effect control and ±100 the full control effect; nearly all actives have a fitted effect of over 50% in size
G9a block = blocks human histone lysine methyltransferase G9a; G9a H3K9 monomethylation, AlphaScreen, 2 h; AID 504332; Potency, µM (doses to about 102 µM), for inactives: at the highest dose activity, negative = inhibition, hits mostly inhibitors; hit rate 8.8% among 350,000; Q96KQ7; further: on the % scale 0 is the no-effect control and ±100 the full control effect; nearly all actives have a fitted effect of over 75% in size
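Using a bead-based AlphaScreen, monomethylated H3K9 product from 2 h room-temperature reactions (G9a 20 nM, peptide 500 nM, SAM 20 uM) was detected with 0.5 ug/mL rabbit anti-H3K9me1 antibody.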
BAZ2B block = inhibitors of human BAZ2B bromodomain. Q9UIF8. AlphaScreen BAZ2B-H3K14Ac peptide displacement. Potency, µM (top dose mostly 114 µM), for inactives: at the highest dose activity change, negative = inhibition, usual class: inhibitors. hit rate 4.4% among 360,000. AID 504333; further: on the % scale 0 is the no-effect control and ±100 the full control effect; nearly all actives have a fitted effect of over 60% in size
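Protein-peptide AlphaScreen: BAZ2B 50 nM, b-H3K14Ac 50 nM, 1x PBS pH 7.4 + 0.01% Tween-20. Preincubation 30 min RT; cpd 30 min RT (top 110 uM); beads 20 min RT, light-protected.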
GLS inhibitor = blocks human kidney-isoform glutaminase activity; GLS enzymatic activity, qHTS titration; hit rate 0.21% among 410,000; Potency, µM (doses to about 45.5 µM), for inactives: at the top dose activity change, negative = inhibition, actives largely listed as inhibitors; AID 624170; further: on the % scale 0 is the no-effect control and ±100 the full control effect
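Assay buffer: 45 mM KH2PO4 pH 8.2, 0.02% Tween-20. hKGA acts on L-glutamine (1 mM solution added); product glutamate is reported by an oxidase/peroxidase Amplex Red coupling, with fluorescence taken at baseline and 30 min.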
An asterisk follows results filed as active; ? = inconclusive; nt = not tested or not shown; [ ] = another dose, or the depositor's remark. The call rests on the fitted dose curve; in most records, active means well fitted curve in the direction sought with a large enough effect; inconclusive means small, poorly fitted or top-dose-only effect, or another doubt; inactive means no such curve, though single readings can be large; an effect the other way counts as inactive or inconclusive. Potency means the concentration at half of the fitted maximal effect.

SMILES | HP1b chromo inh | JMJD2A Tudor | G9a block | BAZ2B block | GLS inhibitor
CCOC(=O)C1CCCN(C(=O)CSc2ccc(NC(C)=O)cc2)C1 (stereo unspecified) | 52% | 0% | 35µM* | -20% | 2%
COc1ccc(OC)c(N)c1 | ? | ? | 32µM* | 50µM* | 17%
CCCS(=O)(=O)N1CCCC(C(=O)NCC2CCCO2)C1 (stereo unspecified) | 26% | 6% | 21%[12.7 µM] | 4% | 8%
O=c1[nH]c(/C=C/c2ccc(Cl)cc2Cl)c([N+](=O)[O-])c(=O)[nH]1 | 6% | -21% | ? | 56µM* | -3%
Cc1ccc(Cl)cc1N1CCN(C(=O)Cn2nc(C)c3sc4ccccc4c3c2=O)CC1 | 17% | ? | ? | -27% | 3%
CC(Oc1ccccc1Cl)C(=O)Nc1ccc(S(=O)(=O)N2CCN(C)CC2)cc1 (stereo unspecified) | -16%[57 µM] | 50µM* | nt | nt | -8%
CC(C)Cn1c(SCC(=O)N2CCN(C(=O)c3ccco3)CC2)nc2ccccc2c1=O | 33% | -15% | ? | -14% | -1%
O=C(Cn1c2ccccc2c(=O)c2ccccc21)Nc1cccc(F)c1 | 6% | 16µM* | 13% | -7% | -17%
CC(C)c1ccc(NC(=O)c2csnn2)cc1 | 9% | -16% | -14%[12.7 µM] | -27% | -5%
CCN1C(=O)/C(=C2\SC(=S)N(NC(=O)c3ccccc3O)C2=O)c2ccccc21 | 22µM* | 1.8µM* | 16µM* | 25µM* | ?
O=C1Nc2ccccc2SC(c2ccccc2)C1O (stereo unspecified) | -30% | 56µM* | 10µM* | 40µM* | -10%
Cc1cccc(CC2SC(N)=NC2=O)c1 (stereo unspecified) | -8% | -9% | 50µM* | 1% | -1%
NS(=O)(=O)c1ccc(NC(=O)COC(=O)C2CCCCC2)cc1 | 6% | -13% | 0%[12.7 µM] | -14% | 12%
Cc1ccc(C)n1-c1ccc(N(C)C)cc1 | ? | 50µM* | 7.1µM* | 25µM* | 13µM*
O=C(CSC1=NS(=O)(=O)c2cc(Cl)ccc2N1)c1ccc(Cl)cc1 | 44% | -11% | 56µM* | -9% | 2%
S=C(NCCc1ccccc1)N1CCN(Cc2ccccc2)CC1 | ? | 4.5µM* | ? | 56µM* | 1%
CC(=O)OC[C@H]1O[C@@H](n2ccc(=O)[nH]c2=S)C(OC(C)=O)C1OC(C)=O (stereo partly specified) | 18% | -19% | -1%[59 µM] | -12% | 6%
Cc1cc(/C=C2/SC(=S)N(c3cccc(Cl)c3)C2=O)c(C)n1-c1cccnc1 | -22% | ? | nt | nt | 8%
N#C/C(=N\Nc1ccc(Cl)cc1)C(N)=S | -31% | ? | nt | ? | 18%
O=S(=O)(Cc1ccccc1)N1CCN(Cc2ccccc2)CC1 | 18% | -12% | -7%[12.7 µM] | -2% | -4%
COc1ccc(OC)c(C(=O)COC(=O)CN2C(=O)NC3(CCCCC3C)C2=O)c1 (stereo unspecified) | 22% | -21% | 5%[0.501 µM] | 5% | 4%
COc1ccc(NC(=O)C(CC(C)C)NC(=O)C2CCCCC2)c(OC)c1 (stereo unspecified) | 44% | -28% | 2%[59 µM] | -17% | -4%
COc1cccc(C(=O)NCCS(=O)(=O)N2CCN(C(=O)c3ccco3)CC2)c1 | 37% | -3% | 14µM* | 12% | -11%
O=c1c2sccc2nc(SCc2cc(=O)n3cc(Cl)ccc3n2)n1Cc1ccccn1 | 20% | -4% | -33% | 13% | -4%
O=C(NCCCO)c1ccc2nc(-c3ccco3)c(-c3ccco3)nc2c1 | ? | 50µM* | 7.1µM* | 50µM* | -19%
COc1cccc(C2(C)NC(=O)N(CC(=O)c3cc(C)n(C4CC4)c3C)C2=O)c1 (stereo unspecified) | -1% | -21% | 15%[2.33 µM] | ? | 0%
COc1ccc(N)c2c1C(=O)c1ccccc1C2=O | 45µM* | 45µM* | 25µM* | 32µM* | -2%
Cc1cc(C)c2nc(NNC(=O)c3ccc(S(=O)(=O)N4CCc5ccccc5C4)cc3)sc2c1 | -4% | ? | 40µM* | ? | 21%
COc1ccc(NC(=S)N2CCC(N(C)CC3CCCO3)CC2)cc1 (stereo unspecified) | 11% | -27% | 2%[59 µM] | 3% | 12%
CCOC(=O)N1CCC(=NNc2ccc(S(N)(=O)=O)cc2[N+](=O)[O-])CC1 | 29% | -9% | ? | -28% | -9%

Screening data deposited in PubChem BioAssay by National Center for Advancing Translational Sciences (NCATS).
